About 83,000 compounds went through this panel and 20% of them were active in at least one assay; those are over-represented in the sample as a whole.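 48-hour exposure, single concentration, 96-well plates; percent growth endpoint where 0 means no net growth. Active: below 10.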 Active and inactive are the calls of the source.
System: NCI-H522 lung
Assay: NCI-60 one-dose screen, 48 h (100 = growth as untreated, 0 = no growth, -100 = all killed)
Details: 10 µM unless noted
Protocol: Growth inhibition of the NCI-H522 human Non-Small Cell Lung tumor cell line is measured as a screen for anti-cancer activity. Cells are grown in 96 well plates and exposed to the test compound for 48 hours. Compounds are tested at a single concentration, which is 10^-5 M for most compounds. The reported endpoint is percent growth (GI% or GIPRCNT), where numbers from 0 - 100% represent growth inhibition, and numbers from -100% - 0 represent cell death. For example, a value of 40 represents 60% growth inhibition. A value of 0 means no net growth occurred over the course of the experiment. A value of -40 indicates 40% of cells at the beginning of the experiment died by the end of the experiment. A value of -100 means all cells are dead at the end of the experiment.
NCI-60 Human Tumor Cell Lines Screen was performed using the standard one-dose NCI protocol, which is described in more detail at https://dtp.cancer.gov/discovery_development/nci-60/default.htm.
Compounds with GIPRCNT values below 10 were considered active. Activity score was based on GIPRCNT using the following formula: […]
Score is 0 for GIPRCNT values of 100 or above, 50 for GIPRCNT values of 0, and 100 for GIPRCNT values of -100.

Row | SMILES | growth
1 | CC(C)(C)Nc1c(-c2cccs2)nc2ncccn12 | 80.3% (inactive)
2 | O=C(Nc1ccc(NCCN2CCOCC2)nc1)c1ccc([N+](=O)[O-])cc1 | 95.2% (inactive)
3 | S=C1CC(=S)NC(=S)N1 | 101% (inactive)
4 | O=C1NN(C(=O)c2ccc(Cl)cc2)C(c2ccccc2)=N/C1=C\c1cn(-c2ccccc2)nc1-c1ccccc1 | 85% (inactive)
5 | COc1ccc(OC)c(/C=C2\Oc3cc(OCCCN4CCCC4)ccc3C2=O)c1 | 89.6% (inactive)
6 | O=S(=O)(CC(O)(c1ccccc1)c1ccccc1)CC(O)(c1ccccc1)c1ccccc1 | 108% (inactive)
7 | COC(=O)[C@]12CC[C@@H](C)[C@H](C)[C@@H]1C1=CC[C@@H]3[C@@]4(C)C(C=O)=C[C@@](C)(COC(=O)c5ccco5)[C@@H]4[C@H](O)C[C@@]3(C)[C@]1(C)CC2 | -47.9% (active)
8 | COc1cc(/C(C#N)=C/c2ccc3c(c2OC)OCO3)cc2c1OCO2 | -19.1% (active)
9 | Cc1ccc2nc(-c3cc4c([nH]c5ccccc54)c(-c4ccc(F)c(F)c4)n3)[nH]c2c1 | 65.7% (inactive)
10 | O=c1cc(Cc2ccc([N+](=O)[O-])cc2)[nH]c(=O)[nH]1 | 90.5% (inactive)
11 | COc1ccc(NC(=O)CSc2nc(-c3ccc(OC)c(OC)c3)cc(-c3cc(OC)c(OC)c(OC)c3)n2)cc1 | 79.6% (inactive)
12 | COC(OC)c1ccccc1 | 101% (inactive)
13 | O=[N+]([O-])c1ccc(-c2cn(-c3ccccc3)c(-c3ccccc3)n2)cc1 | 44.6% (inactive)
14 | COc1cc(/C=C/C(=O)c2cccc(-n3cc(-c4cc(OC)c(OC)c(OC)c4)[nH]c3=O)c2)cc(OC)c1OC | -66.8% (active)
15 | COc1ccncc1S(=O)(=O)NC(=O)Nc1ccc(Cl)c(Cl)c1 | 82.5% (inactive)
16 | Cc1ccc2nc(Cl)cc(=O)n2c1 | 116% (inactive)
17 | CCCC(=O)Oc1ccc(/C(=C(\C)c2ccccc2)c2ccc(OCCN(CC)CC)cc2)cc1 | 72.1% (inactive)
18 | COc1cc(Nc2ncccc2C(=O)NCc2cn(Cc3cccc(Oc4ccccc4)c3)nn2)cc(OC)c1 | 5.73% (active)
19 | Cc1ccc(-c2csc(NC(=O)CCCCl)n2)cc1 | 83.5% (inactive)
20 | ClC(Cl)c1nc(-c2ccccc2)nc2cc(-c3ccccc3)nn12 | 97.1% (inactive)

Row | SMILES | growth
21 | C=C1CCC2C3(C)COC(c4ccc(N(C)C)cc4)OC3CCC2(C)C1C/C=C1/C(=O)OCC1O (stereo not given) | 74.2% (inactive)
22 | Cc1ccc(Nc2nnc(-c3ccc(Cl)cc3)o2)c(C)c1 | 41% (inactive)
23 | Cn1ccc(=O)c(S(N)(=O)=O)c1 | 96.2% (inactive)
24 | O=C(/C=C/c1c[nH]c2ccccc12)c1ccc(O)c(CN2CCN(c3ccc(F)cc3)CC2)c1 | 102% (inactive)
25 | COc1cc2c(cc1OCCCN1CCN(CCCn3c4ccccc4c4ccccc43)CC1)N=C[C@@H]1CCCN1C2=O | -26.6% (active)
26 | Brc1cccc(-c2cc(-c3ccc4nccnc4c3)[nH]n2)c1 | -5.69% [25 µM] (active)
27 | COc1ccc(-c2nc(N3CCCC3=O)sc2Br)cc1OC | 89.1% (inactive)
28 | CCCCCCCCCCCCCCCCNC(=O)OC(C)C | -54.3% (active)
29 | O=c1[nH]c2ccc(Br)cc2c2c1C(c1ccc(Cl)cc1)c1c(ncn3nc(-c4ccco4)nc13)O2 (stereo not given) | 69.4% (inactive)
30 | COP(=O)(OC)/C(=N\NS(=O)(=O)c1ccc(C)cc1)c1ccccc1 | 126% (inactive)
31 | COc1cc(-c2nn(-c3cccc(NC(=O)c4cccc(C(F)(F)F)c4)c3)cc2-c2ccncc2)ccc1Cl | -42.3% (active)
32 | COc1ccc(Nc2[nH]n3c(=O)cc(C)nc3c2C(N)=O)c(OC)c1 | 84.9% (inactive)
33 | CCCCCc1cc[n+](CC(=O)c2ccc([N+](=O)[O-])cc2)cc1 | 45.7% (inactive)
34 | O=C(CSc1nc2ccccc2[nH]1)Nc1ccc(-c2nc3ccccc3s2)c(Cl)c1 | -9.43% (active)
35 | CC(=O)Nc1ccc(/C=C/C(=O)c2ccccc2)cc1 | 68.1% (inactive)
36 | COc1cc(-c2nn(-c3cccc(NC(=O)Nc4cccc(C(F)(F)F)c4)c3)cc2-c2ccncc2)ccc1Cl | -30.8% (active)
37 | Cn1cc(-c2cnc3ccc(NC(=O)Nc4ccc(F)c(Br)c4)cc3n2)cn1 | 8.07% (active)
38 | COc1cc(C2C3=C(COC3=O)Nc3cc4c(cc32)OCO4)cc2c1OCO2 (stereo not given) | 5.26% (active)
39 | CC(C)(C)c1[nH]nc2c1C(c1cc3ccccc3[nH]c1=O)Nc1cc(C(=O)Nc3ccc(Cl)cc3)ccc1N2 (stereo not given) | 74.5% (inactive)
40 | Cc1ccc(-c2cc3nc(-c4ccccc4)nc(C(Cl)Cl)n3n2)cc1 | 95.4% (inactive)

From PubChem BioAssay (NCI)
